Reference: PubChem BioAssay (EPA / NIEHS)
Active and inactive are the calls of the source. The calls were made as follows: active = hit-call score of the fitted dose curve at least 0.9, where 1 is the maximum; inactive = score below 0.9.

Assays:
Conditions in all cases: mRNA level, 48 h; actives raise or lower the signal
[1] = read-out: Glutathione S-transferase M3 (GSTM3), GSTM3 (gene 2947); assay: LTEA_HepaRG_GSTM3: Life Technologies and Expression Analysis (LTEA) Assay for Glutathione S-transferase M3 (GSTM3) using HepaRG (AID 2283501)
In short: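 HepaRG, plated 48 h, then serum-free induction medium; test chemical 48 h, duplicate; 100 uM top, half-log x8, 0.5% DMSO. Read-out: GSTM3 mRNA (TaqMan qRT-PCR, Fluidigm array). Bidirectional fit vs DMSO.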

[2] = read-out: Heat shock 70 kDa protein 1 (HSPA1A), gene 3303; assay: LTEA_HepaRG_HSPA1A: Life Technologies and Expression Analysis (LTEA) Assay for Heat shock 70 kDa protein 1 (HSPA1A) using HepaRG (AID 2283502)
In short: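 Readout is HSPA1A transcript level by microfluidic qRT-PCR, normalized to three housekeeping genes and analysed for gain or loss of signal relative to 0.5% DMSO. Human HepaRG cultures received test chemicals for 48 h at up to 100 uM.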

[3] = read-out: Hypoxia-inducible factor 1-alpha (Homo sapiens) (UniProt Q16665); assay: LTEA_HepaRG_HIF1A: Life Technologies and Expression Analysis (LTEA) Assay for Hypoxia-inducible factor 1 (HIF1A) Trancription factor using HepaRG (AID 2283503)
In short: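 Differentiated HepaRG cells in serum-free induction medium exposed 48 h, in duplicate, to 8-point half-log series from 100 uM in 0.5% DMSO. HIF1A mRNA measured by TaqMan qRT-PCR, normalized to ACTB/GAPDH/POLR2A, fitted bidirectionally versus DMSO.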

[4] = read-out: 3-Hydroxy-3-Methylglutaryl-CoA Synthase 2 (HMGCS2), HMGCS2 (gene 3158); assay: LTEA_HepaRG_HMGCS2: Life Technologies and Expression Analysis (LTEA) Assay for 3-Hydroxy-3-Methylglutaryl-CoA Synthase 2 (HMGCS2) using HepaRG (AID 2283504)
In short: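 HepaRG, plated 48 h then switched to serum-free induction media; cmpd 8-pt, max 100 uM, 1/2-log, 0.5% DMSO, n=2, 48 h. HMGCS2 mRNA by Fluidigm TaqMan qRT-PCR, ACTB/GAPDH/POLR2A norm; bidirectional fit vs DMSO.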

HGF (gene 3082) = assay: LTEA_HepaRG_HGF: Life Technologies and Expression Analysis (LTEA) Assay for Hepatocyte Growth Facto (HGF) using HepaRG (AID 2283505)
In short: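 Read-out is HGF transcript level by qRT-PCR, normalized to three housekeeping genes, fitted bidirectionally against 0.5% DMSO vehicle. Human HepaRG cells received test chemicals for 48 h at up to 100 uM.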

[5] = read-out: Insulin Like Growth Factor 1 (IGF1), IGF1 (gene 3479); assay: LTEA_HepaRG_IGF1: Life Technologies and Expression Analysis (LTEA) Assay for Insulin Like Growth Factor 1 (IGF1) using HepaRG (AID 2283506)
In short: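 HepaRG, plated 48 h, then switched to serum-free induction media; test chemical 8-pt half-log from 100 uM (0.5% DMSO), duplicate, 48 h. Lysis in RLT, TaqMan qRT-PCR, norm. ACTB/GAPDH/POLR2A. Bidirectional fit vs DMSO.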

[6] = read-out: Intercellular Adhesion Molecule 1 (ICAM1), ICAM1 (gene 3383); assay: LTEA_HepaRG_ICAM1: Life Technologies and Expression Analysis (LTEA) Assay for Intercellular Adhesion Molecule 1 (ICAM1) using HepaRG (AID 2283507)
In short: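 Readout is qRT-PCR mRNA level, normalized to three housekeeping genes and fitted bidirectionally against 0.5% DMSO vehicle. Human HepaRG cultures received compound for 48 h, top concentration 100 uM with half-log dilutions.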

[7] = read-out: Insulin-like growth factor-binding protein 1 (IGFBP1), IGFBP1 (gene 3484); assay: LTEA_HepaRG_IGFBP1: Life Technologies and Expression Analysis (LTEA) Assay for Insulin-like growth factor-binding protein 1 (IGFBP1) using HepaRG (AID 2283508)
In short: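 Thawed HepaRG cells are plated for 48 h, switched to serum-free induction medium, then dosed in duplicate for another 48 h (100 uM top, half-log steps). Lysates in RLT go to qRT-PCR, and gain or loss of signal is fitted relative to vehicle.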

[8] = read-out: Interleukin 6 Receptor (IL6R), IL6R (gene 3570); assay: LTEA_HepaRG_IL6R: Life Technologies and Expression Analysis (LTEA) Assay for Interleukin 6 Receptor (IL6R) using HepaRG (AID 2283510)
In short: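 Readout is IL6R transcript level by TaqMan qRT-PCR, normalized to three housekeeping genes and fitted bidirectionally against 0.5% DMSO controls. Human HepaRG cells received chemicals for 48 h in serum-free induction medium, highest concentration 100 uM.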

[9] = read-out: Potassium channel subfamily K member 1 (KCNK1), KCNK1 (gene 3775); assay: LTEA_HepaRG_KCNK1: Life Technologies and Expression Analysis (LTEA) Assay for Potassium channel subfamily K member 1 (KCNK1) using HepaRG (AID 2283511)
In short: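 Differentiated human HepaRG cells in serum-free induction medium were exposed in duplicate for 48 h to 8 half-log concentrations up to 100 uM in 0.5% DMSO. KCNK1 mRNA was measured by TaqMan qRT-PCR, normalized to ACTB, GAPDH and POLR2A, and fitted bidirectionally versus DMSO.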

[10] = read-out: Keratin 19 (KRT19), KRT19 (gene 3880); assay: LTEA_HepaRG_KRT19: Life Technologies and Expression Analysis (LTEA) Assay for Keratin 19 (KRT19) using HepaRG (AID 2283512)
In short: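 KRT19 transcript levels, measured by Fluidigm qRT-PCR against three housekeeping genes, are fitted for gain or loss of signal relative to DMSO. Human HepaRG cells receive test chemicals (top 100 uM, half-log steps, 0.5% DMSO) for 48 hours.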

[11] = read-out: JUN Transcription Factor, JUN (gene 3725); assay: LTEA_HepaRG_JUN: Life Technologies and Expression Analysis (LTEA) Assay for JUN Transcription Factor using HepaRG (AID 2283513)
In short: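 Cells plated 48 h, medium switched to serum-free induction medium, then dosed 48 h (100 uM top, half-log dilutions, 0.5% DMSO). RNA isolated; JUN measured by qRT-PCR against three housekeeping genes; gain or loss fitted relative to DMSO.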

[12] = read-out: Lipase C (LIPC), LIPC (gene 3990); assay: LTEA_HepaRG_LIPC: Life Technologies and Expression Analysis (LTEA) Assay for Lipase C (LIPC) using HepaRG (AID 2283514)
In short: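 Differentiated human HepaRG cells in serum-free induction medium were exposed in duplicate for 48 h to eight concentrations (top 100 uM, half-log steps, 0.5% DMSO). LIPC mRNA was quantified by TaqMan qRT-PCR, normalized to ACTB, GAPDH and POLR2A, with bidirectional fitting versus DMSO.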

[13] = read-out: Lipoprotein lipase (LPL), LPL (gene 4023); assay: LTEA_HepaRG_LPL: Life Technologies and Expression Analysis (LTEA) Assay for Lipoprotein lipase (LPL) using HepaRG (AID 2283515)
In short: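 Differentiated human HepaRG cells in serum-free induction medium were exposed in duplicate for 48 h to eight half-log concentrations (top 100 uM) in 0.5% DMSO. LPL mRNA was quantified by TaqMan qRT-PCR, normalized to ACTB, GAPDH and POLR2A.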

[14] = read-out: MicroRNA 122 (MIR122), gene 406906; assay: LTEA_HepaRG_MIR122: Life Technologies and Expression Analysis (LTEA) Assay for MicroRNA 122 (MIR122) using HepaRG (AID 2283516); also: the transcript read is the microRNA miR-122
In short: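 HepaRG plated 48 h, switched to serum-free induction medium, then treated in duplicate for 48 h (100 uM top, half-log steps, 0.5% DMSO vehicle). RNA isolated, qRT-PCR performed, concentration-response fitted both directions relative to DMSO.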

[15] = read-out: matrix metalloproteinase-10 (MMP10), MMP10 (gene 4319); assay: LTEA_HepaRG_MMP10: Life Technologies and Expression Analysis (LTEA) Assay for matrix metalloproteinase-10 (MMP10) using HepaRG (AID 2283517)
In short: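 HepaRG, collagen I, ~100,000 cells/well; serum-free induction medium; 48 h exposure, duplicate, 8-pt half-log to 100 uM, 0.5% DMSO. Readout: TaqMan qRT-PCR, normalized to ACTB/GAPDH/POLR2A; bidirectional fit vs DMSO.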

MYC, MYC (gene 4609) = assay: LTEA_HepaRG_MYC: Life Technologies and Expression Analysis (LTEA) Assay for MYC using HepaRG (AID 2283518)
In short: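 HepaRG, ~100,000 cells/well, collagen I; 48 h plating; serum-free induction medium; 48 h dosing, duplicate, 100 uM top, half-log, 0.5% DMSO; total RNA → qRT-PCR MYC; gain/loss fit vs DMSO.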

[16] = read-out: Paternally Expressed 10 (PEG10), PEG10 (gene 23089); assay: LTEA_HepaRG_PEG10: Life Technologies and Expression Analysis (LTEA) Assay for Paternally Expressed 10 (PEG10) using HepaRG (AID 2283520)
In short: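 HepaRG, 48 h post-plating → serum-free induction medium → 48 h chemical exposure (duplicate, 8-pt, max 100 uM, half-log, 0.5% DMSO) → lysis in RLT → TaqMan qRT-PCR for PEG10, ACTB/GAPDH/POLR2A normalisation.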

[17] = read-out: matrix metalloproteinase-3 (MMP3), MMP3 (gene 4314); assay: LTEA_HepaRG_MMP3: Life Technologies and Expression Analysis (LTEA) Assay for matrix metalloproteinase-3 (MMP3) using HepaRG (AID 2283519)
In short: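 Differentiated human HepaRG cells, plated 48 h on collagen I, were exposed in duplicate for 48 h in serum-free induction medium to eight half-log concentrations up to 100 uM in 0.5% DMSO. MMP3 mRNA was quantified by TaqMan qRT-PCR, normalised to ACTB, GAPDH and POLR2A.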

[18] = read-out: Interleukin 6 (IL6), IL6 (gene 3569); assay: LTEA_HepaRG_IL6: Life Technologies and Expression Analysis (LTEA) Assay for Interleukin 6 (IL6) using HepaRG (AID 2283509)
In short: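 Differentiated human HepaRG cells, plated 48 h then switched to serum-free induction medium, were exposed in duplicate for 48 h to eight half-log concentrations up to 100 uM in 0.5% DMSO. IL6 mRNA measured by qRT-PCR, normalized to ACTB/GAPDH/POLR2A.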

Measured: outcome

Chain of Hypoxia-inducible factor 1-alpha (Homo sapiens) (Q16665 whole entry, looked up): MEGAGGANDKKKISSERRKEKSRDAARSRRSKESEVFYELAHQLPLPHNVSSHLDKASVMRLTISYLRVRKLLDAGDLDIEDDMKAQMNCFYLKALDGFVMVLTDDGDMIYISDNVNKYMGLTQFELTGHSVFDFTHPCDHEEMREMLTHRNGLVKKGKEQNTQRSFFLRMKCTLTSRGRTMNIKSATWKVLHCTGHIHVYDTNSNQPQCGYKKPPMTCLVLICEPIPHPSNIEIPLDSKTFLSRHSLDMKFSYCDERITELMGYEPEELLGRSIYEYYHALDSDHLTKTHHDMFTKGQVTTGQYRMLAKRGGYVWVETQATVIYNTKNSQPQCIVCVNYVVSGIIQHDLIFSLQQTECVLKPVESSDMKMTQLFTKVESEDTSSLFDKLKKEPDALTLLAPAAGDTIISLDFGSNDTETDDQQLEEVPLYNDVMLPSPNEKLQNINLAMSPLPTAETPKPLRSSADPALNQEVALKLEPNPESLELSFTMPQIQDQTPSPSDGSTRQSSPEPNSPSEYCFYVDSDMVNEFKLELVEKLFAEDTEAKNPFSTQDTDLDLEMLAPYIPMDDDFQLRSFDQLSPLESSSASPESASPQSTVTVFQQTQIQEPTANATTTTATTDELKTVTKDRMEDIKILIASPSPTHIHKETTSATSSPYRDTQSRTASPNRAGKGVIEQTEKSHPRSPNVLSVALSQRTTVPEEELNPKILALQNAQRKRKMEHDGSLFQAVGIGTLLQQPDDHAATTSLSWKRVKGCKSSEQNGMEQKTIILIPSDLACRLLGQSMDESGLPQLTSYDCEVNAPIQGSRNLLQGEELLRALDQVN

CN(C)C(=O)Nc1ccc(Cl)cc1
inactive: [1] | [2] | [3] | [4] | HGF (gene 3082) | [5] | [6] | [7] | [8] | [9] | [10] | [11] | [12] | [13] | [14] | [15] | MYC, MYC (gene 4609) | [16]

Nc1ccc(Oc2ccc(N)cc2)cc1
inactive: [1] | [2] | [3] | [4] | HGF (gene 3082) | [5] | [6] | [7] | [9] | [10] | [11] | [12] | [13] | [14] | [15] | MYC, MYC (gene 4609) | [17] | [16]

Brc1ccc(Oc2ccccc2)cc1
inactive: [1] | [2] | [3] | [4] | HGF (gene 3082) | [5] | [7] | [18] | [8] | [9] | [10] | [11] | [12] | [13] | [14] | [15] | MYC, MYC (gene 4609) | [17] | [16]
